The results in this text go back to PubChem BioAssay (NCATS).

Unmarked numbers belong to inactive results. Records with an inconclusive call do not appear. Active and inactive are the calls of the source. Unless noted, calls follow the shape of the dose curve; as a rule, active = well fitted curve in the direction sought with a large enough effect; inconclusive = small, poorly fitted or top-dose-only effect, or another doubt; inactive = no such curve, though single readings can be large; an effect the other way counts as inactive or inconclusive.

Experiment [1] deals with Rap guanine nucleotide exchange factor 3 (Homo sapiens) (UniProt O95398). The experiment is described as follows: Confirmatory qHTS for antagonist of cAMP-regulated guanine nucleotide exchange factor 3 (EPAC1) (AID 1645880).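 Also: plate controls were DMSO only for no effect and full effect of the ATA control for full effect; nearly all actives have a fitted effect of over 55% in size.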 The gist of the method:
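Nucleotide exchange uses 100 nM EPAC1, 250 nM RAP1B-BODIPY-GDP and 50 uM GDP, with compounds in a concentration-titration series. After 5 min at room temperature, fluorescence (480 nm ex/540 nm em) is read every 5 min for 30 min. Data are normalized to control ATA and DMSO.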

Experiment [2] has the same target. Description: Confirmatory qHTS for agonist of cAMP-regulated guanine nucleotide exchange factor 3 (EPAC1) (AID 1645881). Also: nearly all actives have a fitted effect of over 75% in size. Also: potency is read from the fitted curve at half-maximal effect.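 As to activation: EPAC1 catalysed release of BODIPY-GDP from Rap1B seen as fluorescence loss; 100% = effect of cAMP agonist control.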
Experiment [3] concerns the target Rap guanine nucleotide exchange factor 4 (Homo sapiens) (UniProt Q8WZA2). Description: Confirmatory qHTS for agonist of cAMP-regulated guanine nucleotide exchange factor 4 (EPAC2) (AID 1645884).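 Also: nucleotide exchange releases bodipy-GDP from Rap1 and this lowers its fluorescence; nearly all actives have a fitted effect of over 65% in size.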 Also: potency is read from the fitted curve at half-maximal effect. As to activation: % is scaled to controls: 0 for no effect and ±100 for the full control effect.
Experiment [4] shares this target. The experiment is described as follows: Confirmatory qHTS for antagonist of cAMP-regulated guanine nucleotide exchange factor 4 (EPAC2) (AID 1645885). Also: nearly all actives have a fitted effect of over 25% in size. Also: potency is read from the fitted curve at half-maximal effect. As to activity change, negative = inhibition: % is scaled to controls: 0 for no effect and ±100 for the full control effect.
Experiment [5] addresses Rap guanine nucleotide exchange factor 3 (Homo sapiens) (UniProt O95398). The experiment is described as follows: Counterscreen qHTS for antagonist of cAMP-regulated guanine nucleotide exchange factor 3 (EPAC1) (AID 1645888). Also: % of control where 0% means no effect. Put shortly: (§1)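 Measured: fluorescence of BODIPY-GDP bound to Rap1B, which falls as exchange proceeds. Conditions include 50 uM competing GDP, 5 and 30 min reads, and a later cAMP challenge for antagonist detection.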

The target is the same in experiment [6]. The experiment is described as follows: Counterscreen qHTS for agonist of cAMP-regulated guanine nucleotide exchange factor 3 (EPAC1) (AID 1645889). Also: nearly all actives have a fitted effect of over 40% in size. Also: potency is read from the fitted curve at half-maximal effect. As to activation: % of control where 0% means no effect. Put shortly:
as §1

Experiment [7] deals with Cytochrome P450 1A2 (Homo sapiens) (UniProt P05177). Description: p450-cyp1a2 (AID 410; calls by dose curve; also: potency is read from the fitted curve at half-maximal effect). The gist of the method: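 Inhibition was calculated relative to 57 uM furafylline (full inhibition). The reaction used human CYP1A2 at 20nM with Luciferin-ME at its Km, 100uM, driven by an NADPH-regenerating system for 60 min at room temperature.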
For experiment [8], the target named is Glucocorticoid receptor (Homo sapiens) (UniProt P04150). The experiment is described as follows: GR-GFP Redistribution (AID 450;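 active = compounds whose dose series gives a full or clear partial fitted curve of increased nuclear translocation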; also: potency is read from the fitted curve at half-maximal effect). The note with it: U2OS GR-GFP nuclear translocation, laser cytometry, 2 h.
For experiment [9] the target is unchanged. Description: GR-EFC Redistribution (AID 451; calls by dose curve; also: potency is read from the fitted curve at half-maximal effect). The note with it: CHO-K1 GR-EFC translocation, beta-gal luminescence, 2 h. The gist of the method: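 CHO-K1 cells stably expressing nuclear-localized β-gal enzyme acceptor and GR fused C-terminally to the enzyme donor fragment; ligand-driven nuclear translocation restores β-gal by complementation. Compounds titrated up to 46 uM final, 2 h at 37 °C; luminescence read.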

In experiment [10] the target is DNA dC->dU-editing enzyme APOBEC-3G (Homo sapiens) (UniProt Q9HC16). Description: qHTS for inhibitors of Vif-A3G interactions: Validation (AID 588379). Also: 0% is about no effect. The gist of the method: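 HeLa cells stably expressing Vif and A3G-eYFP, 700 cells/well, incubated overnight at 37 deg C, then exposed to compound overnight at 37 deg C. Inhibition of Vif-mediated degradation read as increased yellow fluorescence (Ex 488/Em 500-530) by laser-scanning cytometry.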
Sequence of DNA dC->dU-editing enzyme APOBEC-3G (Homo sapiens) (Q9HC16 whole entry, looked up): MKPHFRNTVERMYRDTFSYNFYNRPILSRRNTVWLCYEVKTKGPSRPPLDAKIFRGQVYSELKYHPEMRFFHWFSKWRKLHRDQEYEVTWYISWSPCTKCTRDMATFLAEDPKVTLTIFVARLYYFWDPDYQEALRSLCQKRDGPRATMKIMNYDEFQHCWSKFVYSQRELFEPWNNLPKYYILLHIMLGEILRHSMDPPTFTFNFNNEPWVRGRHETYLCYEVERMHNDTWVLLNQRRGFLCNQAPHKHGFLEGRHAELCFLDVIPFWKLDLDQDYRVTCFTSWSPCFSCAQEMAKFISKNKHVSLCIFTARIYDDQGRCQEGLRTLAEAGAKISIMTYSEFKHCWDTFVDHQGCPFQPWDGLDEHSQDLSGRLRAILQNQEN

Sequence of Rap guanine nucleotide exchange factor 4 (Homo sapiens) (Q8WZA2 whole entry, looked up): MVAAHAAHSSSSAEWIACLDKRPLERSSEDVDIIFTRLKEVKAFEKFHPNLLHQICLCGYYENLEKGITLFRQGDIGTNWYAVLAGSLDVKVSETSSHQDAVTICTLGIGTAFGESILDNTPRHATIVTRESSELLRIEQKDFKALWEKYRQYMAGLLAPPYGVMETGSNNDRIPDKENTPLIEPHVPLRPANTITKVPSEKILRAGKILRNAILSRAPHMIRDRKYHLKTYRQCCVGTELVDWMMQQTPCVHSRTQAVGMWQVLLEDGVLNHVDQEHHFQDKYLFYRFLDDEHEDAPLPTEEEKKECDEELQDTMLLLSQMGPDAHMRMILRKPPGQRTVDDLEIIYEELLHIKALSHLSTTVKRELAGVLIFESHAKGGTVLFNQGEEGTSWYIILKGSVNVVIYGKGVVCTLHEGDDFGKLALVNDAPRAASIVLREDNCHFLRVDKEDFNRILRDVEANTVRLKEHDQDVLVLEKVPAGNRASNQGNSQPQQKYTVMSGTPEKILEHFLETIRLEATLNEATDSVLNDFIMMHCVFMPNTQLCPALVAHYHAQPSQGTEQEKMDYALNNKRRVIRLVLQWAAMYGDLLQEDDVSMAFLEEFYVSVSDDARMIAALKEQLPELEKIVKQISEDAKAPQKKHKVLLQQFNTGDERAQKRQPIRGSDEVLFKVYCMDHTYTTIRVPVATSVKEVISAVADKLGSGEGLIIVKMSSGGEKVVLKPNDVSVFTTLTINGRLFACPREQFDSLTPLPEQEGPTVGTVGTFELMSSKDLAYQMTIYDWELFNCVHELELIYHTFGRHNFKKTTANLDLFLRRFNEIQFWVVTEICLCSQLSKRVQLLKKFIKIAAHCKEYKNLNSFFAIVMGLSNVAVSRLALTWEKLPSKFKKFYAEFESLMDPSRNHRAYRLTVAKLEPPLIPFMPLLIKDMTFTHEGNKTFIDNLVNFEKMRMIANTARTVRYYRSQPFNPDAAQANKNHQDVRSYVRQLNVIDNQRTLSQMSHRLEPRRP
Sequence of Rap guanine nucleotide exchange factor 3 (Homo sapiens) (O95398 whole entry, looked up): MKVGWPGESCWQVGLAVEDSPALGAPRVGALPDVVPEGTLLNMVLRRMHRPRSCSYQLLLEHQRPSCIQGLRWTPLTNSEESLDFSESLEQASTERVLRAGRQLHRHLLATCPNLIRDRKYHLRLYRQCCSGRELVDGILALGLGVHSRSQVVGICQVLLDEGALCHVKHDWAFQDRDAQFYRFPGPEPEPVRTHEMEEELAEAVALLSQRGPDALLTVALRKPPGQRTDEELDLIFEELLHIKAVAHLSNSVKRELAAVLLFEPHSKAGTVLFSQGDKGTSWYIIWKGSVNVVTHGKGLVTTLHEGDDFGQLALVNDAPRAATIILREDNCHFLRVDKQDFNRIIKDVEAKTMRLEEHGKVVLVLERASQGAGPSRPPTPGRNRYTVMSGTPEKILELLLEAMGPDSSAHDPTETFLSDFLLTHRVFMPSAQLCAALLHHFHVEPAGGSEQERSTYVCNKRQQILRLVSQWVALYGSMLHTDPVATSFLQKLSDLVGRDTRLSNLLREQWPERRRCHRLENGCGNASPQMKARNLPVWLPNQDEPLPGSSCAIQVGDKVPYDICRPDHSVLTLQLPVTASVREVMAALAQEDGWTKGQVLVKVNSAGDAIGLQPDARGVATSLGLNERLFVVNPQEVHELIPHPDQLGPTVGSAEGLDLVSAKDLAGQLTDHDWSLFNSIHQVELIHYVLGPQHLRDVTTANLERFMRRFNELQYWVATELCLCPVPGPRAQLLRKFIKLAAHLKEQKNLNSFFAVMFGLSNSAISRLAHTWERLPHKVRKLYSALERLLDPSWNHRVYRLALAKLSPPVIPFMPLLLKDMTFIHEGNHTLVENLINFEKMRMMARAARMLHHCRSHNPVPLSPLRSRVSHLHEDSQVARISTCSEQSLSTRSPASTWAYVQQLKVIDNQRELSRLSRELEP
Sequence of Glucocorticoid receptor (Homo sapiens) (P04150 whole entry, looked up, the tested form may be a part): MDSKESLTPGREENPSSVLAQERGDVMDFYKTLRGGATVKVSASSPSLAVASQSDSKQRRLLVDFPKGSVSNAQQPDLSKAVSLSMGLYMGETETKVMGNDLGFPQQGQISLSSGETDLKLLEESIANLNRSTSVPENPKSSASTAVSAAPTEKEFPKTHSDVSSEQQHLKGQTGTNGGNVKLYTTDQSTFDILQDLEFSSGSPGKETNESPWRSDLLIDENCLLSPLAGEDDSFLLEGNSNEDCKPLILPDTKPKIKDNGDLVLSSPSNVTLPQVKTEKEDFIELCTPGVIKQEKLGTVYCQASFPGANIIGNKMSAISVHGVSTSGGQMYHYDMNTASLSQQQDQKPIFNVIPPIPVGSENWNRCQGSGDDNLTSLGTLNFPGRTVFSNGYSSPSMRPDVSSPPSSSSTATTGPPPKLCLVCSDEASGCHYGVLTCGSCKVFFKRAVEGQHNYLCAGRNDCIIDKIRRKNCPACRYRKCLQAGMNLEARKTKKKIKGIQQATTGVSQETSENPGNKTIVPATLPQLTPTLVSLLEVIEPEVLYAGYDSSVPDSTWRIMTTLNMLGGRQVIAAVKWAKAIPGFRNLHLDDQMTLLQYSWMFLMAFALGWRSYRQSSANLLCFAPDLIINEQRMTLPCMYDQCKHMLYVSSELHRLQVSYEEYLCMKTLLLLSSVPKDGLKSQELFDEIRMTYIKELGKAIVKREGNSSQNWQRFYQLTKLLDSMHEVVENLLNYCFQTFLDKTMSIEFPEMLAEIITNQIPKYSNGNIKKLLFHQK
Sequence of Cytochrome P450 1A2 (Homo sapiens) (P05177 whole entry, looked up): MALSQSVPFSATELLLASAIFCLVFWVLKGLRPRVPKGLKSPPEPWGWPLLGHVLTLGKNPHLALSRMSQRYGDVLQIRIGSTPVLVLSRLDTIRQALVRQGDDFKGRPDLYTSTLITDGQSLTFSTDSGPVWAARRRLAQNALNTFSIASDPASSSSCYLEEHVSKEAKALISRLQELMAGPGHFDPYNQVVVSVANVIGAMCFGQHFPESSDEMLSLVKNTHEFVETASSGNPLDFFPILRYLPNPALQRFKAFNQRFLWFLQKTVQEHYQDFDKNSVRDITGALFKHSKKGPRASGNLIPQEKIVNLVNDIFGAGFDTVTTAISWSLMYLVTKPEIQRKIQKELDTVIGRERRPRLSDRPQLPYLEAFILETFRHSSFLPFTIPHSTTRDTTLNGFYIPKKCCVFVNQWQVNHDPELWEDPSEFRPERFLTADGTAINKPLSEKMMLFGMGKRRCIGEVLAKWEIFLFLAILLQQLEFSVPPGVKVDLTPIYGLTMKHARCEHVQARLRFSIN

With `COc1ccc(-c2cc(C(F)(F)F)nc(SCC(=O)NCCc3ccccc3)n2)cc1OC`, the Potency result in [1], in experiment [2], in experiment [3], in experiment [4], in [5] and in experiment [6] was “inactive” each time.

For the molecule `COc1cc(-c2c(CCO)sc3ccccc23)cc(OC)c1OC`, the Potency entry in [1], in experiment [2] and in experiment [4] was “inactive” in each case. Besides, the activation in experiment [3] was 1.4% [at 17.1 µM, percent relative to cAMP agonist control]; in [6], 8.02% [at 30.8 µM]. The activity change, negative = inhibition in experiment [5] was -51.2% [at 30.8 µM].

For the molecule `N#CC(C(=O)NCc1ccco1)c1nc2ccccc2nc1N1CCOCC1` (configuration not stated), the Potency result in experiment [1], in experiment [2] and in experiment [4] was “inactive” throughout. The activation is 4.26% [at 17.1 µM, percent relative to cAMP agonist control] in experiment [3] and 19.4% [at 30.8 µM] in [6]. Further, the activity change, negative = inhibition in experiment [5] is -11.6% [at 30.8 µM].

`COc1ccc(/C=C(/NC(=O)c2ccccc2)C(=O)N/N=C/c2ccncc2)c(OC)c1`: the Potency result in [1], in experiment [2] and in [4] was “inactive” throughout. For the same molecule, the activation is 2.49% [at 17.1 µM, percent relative to cAMP agonist control] in [3] and 12.1% [at 30.8 µM] in [6]. Also, the activity change, negative = inhibition in [5] is 28.5% [at 30.8 µM].

As for `CCOCCCn1c(SCC(=O)Nc2ccc(OC)cc2OC)nc2ccccc2c1=O`, the Potency result in experiment [1], in experiment [2], in experiment [3], in [5] and in [6] was “inactive” each time. Also, the outcome in [4] was “inactive [at 12.7 µM]”.

Regarding `CC(C)CNc1cc(Cl)c(S(=O)(=O)NCC(C)C)cc1C(=O)O`, the Potency result in [1], in experiment [2] and in experiment [4] was “inactive” each time. Also, the activation is 1.7% [at 17.1 µM, percent relative to cAMP agonist control] in experiment [3] and -0.574% [at 30.8 µM] in experiment [6]. The activity change, negative = inhibition in experiment [5] was 8.12% [at 30.8 µM].

As to `NS(=O)(=O)c1ccc(NC(=O)Cc2c(F)cccc2Cl)cc1`, the Potency result in [1], in [2], in [3], in experiment [4], in experiment [5] and in [6] was “inactive” throughout.

Regarding `COc1c(-c2ccccc2)oc2c(ccc3occc32)c1=O`, the Potency in experiment [7] is 25.1 nM (active); in experiment [8], > 46 µM; in [9] it was > 46 µM. In addition, the molecule was called inactive in [10]. For the same molecule, the Potency result in experiment [1], in [2], in experiment [3] and in experiment [6] was “inactive” throughout.

For the molecule `O=S(c1ccc2ccccc2c1)c1cnns1` (configuration not stated), the Potency result in experiment [2], in [3], in [4] and in experiment [5] was “inactive” throughout.

For `S=C(Nc1cccc2ccccc12)NC1CCCCC1`, the Potency result in experiment [1], in [2] and in experiment [4] was “inactive” each time. For the same molecule, the activation was 0.103% [at 17.1 µM, percent relative to cAMP agonist control] in experiment [3] and 5.1% [at 30.8 µM] in experiment [6]. Further, in experiment [5], the activity change, negative = inhibition is 5.07% [at 30.8 µM].

With `N#CC1(NC(=O)COC(=O)c2nc(Cl)c(Cl)c(N)c2Cl)CCCCC1`, the Potency result in experiment [2], in [3], in experiment [4] and in [5] was “inactive” throughout.

With `O=C1NC(=O)C2(N1)C(=O)c1cccc3cccc2c13` (configuration not stated), the Potency entry in experiment [1] was “inactive”. Also, the Potency in experiment [2] is 112 µM (active); in [3], 100 µM (active); in experiment [4], 47.8 µM (active); in [6] it was 44.7 µM (active).

Take `CCOC(=O)CN1C(=O)c2ccccc2Sc2ncccc21`: the Potency result in experiment [1], in experiment [2], in experiment [4], in experiment [5] and in [6] was “inactive” in each case. Also, in experiment [3], the activation is 0% [at 17.1 µM, percent relative to cAMP agonist control].

Turning to `COc1cc2c3nnc(-c4ccccc4)c-3cn(Cc3ccc(F)cc3)c2cc1OC`, the Potency result in experiment [2], in experiment [3] and in [4] was “inactive” each time.

On to `CC(C)Cc1csc(NC(=O)c2ccc(Cl)cc2)c1C(=O)O`, for which the Potency entry in experiment [2] and in experiment [4] was “inactive” throughout. Further, in [3], the activation is 0% [at 17.1 µM, percent relative to cAMP agonist control]. Besides, the activity change, negative = inhibition in experiment [5] is -11.2% [at 30.8 µM].

On to `CCN(CC)c1ccc2cc(-c3nnc(Nc4ccc(C)cc4)s3)c(=O)oc2c1`, for which the Potency in experiment [2] is 112 µM (active); in [3], 35.5 µM (active); in experiment [4] it was 5.36 µM (active).

Turning to `Nc1c(C(=O)c2ccccc2)sc2nsc(SCCN3CCOCC3)c12`, the Potency entry in experiment [1], in experiment [2], in [3], in experiment [4], in experiment [5] and in [6] was “inactive” each time.

On to `Nc1nc(CSc2nnnn2-c2ccc(Cl)cc2)nc(N2CCOCC2)n1`, for which the Potency result in [1], in [2] and in [4] was “inactive” in each case. In addition, the activation was 5.65% [at 17.1 µM, percent relative to cAMP agonist control] in experiment [3] and 8.16% [at 30.8 µM] in [6]. The activity change, negative = inhibition in [5] was 9.77% [at 30.8 µM].

On to `Nc1ccc(-c2c3ccc(=O)cc-3oc3cc(O)ccc23)c(C(=O)O)c1`, for which the Potency result in experiment [1] and in experiment [4] was “inactive” throughout. The Potency in experiment [2] is 100 µM (active); in experiment [3], 100 µM (active); in experiment [6], 31.6 µM (active).
